The values below come from PubChem BioAssay.

The nature of experiment [1]: binders of probe aFSTL3 on microarray, primary screen, stem cell growth factor project, biochemical, small-molecule microarray, fluorescence 635/667 (AID 1064).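 Further: measures binding of the biotinylated anti-FSTL3 antibody to printed compounds.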 The conditions noted are these: higher = more signal.
A short description of experiment [2]: binders from COS7 lysate, DM2A8 probe, primary screen, torsin A project, cell lysate, small-molecule microarray, fluorescence 635/667 (AID 1065). The conditions noted are these: higher = more signal, COS7 lysate expressing mutant human TOR1A.
Experiment [3] is described as follows: binders of probe aFGF2 on microarray, primary screen, stem cell growth factor project, biochemical, small-molecule microarray, fluorescence 635/667 (AID 1067).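 Further: measures binding of biotinylated aFGF2 protein to printed compounds on slides; z-score merges feature fluorescence and signal-to-noise across triplicate slides.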 The conditions noted are these: higher = more signal.
A short description of experiment [4]: binders of probe aFGF10 on microarray, primary screen, stem cell growth factor project, biochemical, small-molecule microarray, fluorescence 635/667 (AID 1071).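 Further: score merges 667 nm spot intensity and signal to noise from triplicate slides.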 The conditions noted are these: higher = more signal.
The target of experiment [5] is Neurogenic locus notch homolog protein 2 (Homo sapiens) (UniProt Q04721). The experiment can be described thus: Notch2 binders on small-molecule microarrays, primary screen, biochemical, small-molecule microarray, 635 nm fluorescence, stem cell growth factors (AID 1073). The conditions noted are these: Notch2 binding, higher = more signal.
Experiment [6] concerns the target Pro-neuregulin-1, membrane-bound isoform (Homo sapiens) (UniProt Q02297). The experiment can be described thus: NRG1 binders on small-molecule microarrays, primary screen, psychiatric disease protein project, biochemical, small-molecule microarray, fluorescence 635/667 (AID 1075).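 Further: score combines 667 nm spot fluorescence with signal to noise.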 The conditions noted are these: NRG1 binding, 635 nm fluorescence, higher = more signal.

Experiment [7] concerns Neuregulin-1 EGF-like domain. Description: binders of neuregulin-1 EGF-like domain, primary screen, biochemical, small-molecule microarray, 635 nm fluorescence (AID 1081).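 Further: binding of the protein to compounds printed on small-molecule microarray slides.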 The conditions noted are these: small-molecule microarray binding, higher = more signal.
Experiment [8] is described as follows: FRG1 promoter luciferase signal modulators, primary screen, FRG1 inhibition for FSHD, cell-based, C2C12 myotubes, firefly/Renilla luciferase, luminescence (AID 1084). The conditions noted are these: higher = more signal, called active from +8 up or from −8 down.
A short description of experiment [9]: binders of probe aFST on microarray, primary screen, stem cell growth factor project, biochemical, small-molecule microarray, fluorescence 635/667 (AID 1086).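 Further: score merges 667 nm fluorescence with signal-to-noise of each printed compound spot.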 The conditions noted are these: higher = more signal.
Experiment [10] can be described thus: binders of probe aHhip on microarray, primary screen, stem cell growth factor project, biochemical, small-molecule microarray, fluorescence 635/667 (AID 1087).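 Further: score merges spot fluorescence at 667nm with spot signal to noise ratio.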 The conditions noted are these: higher = more signal.
Experiment [11] concerns PRMT1 (protein arginine N-methyltransferase 1). The experiment can be described thus: PRMT1 binders on small-molecule microarrays, primary screen, biochemical, small-molecule microarray, 635 nm fluorescence (AID 1088).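 Further: binding of Prmt1 protein to compounds spotted on small-molecule microarray slides.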 The conditions noted are these: small-molecule microarray binding, higher = more signal.
A short description of experiment [12]: yeast growth modulation, basal conditions, primary screen, YJM789 clinical isolate, OD600, 24 h (AID 1089).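 Further: growth of clinical yeast isolate S. cerevisiae YJM 789 seeded 1000 cells per well; test concentration not given here.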 The conditions noted are these: S. cerevisiae YJM789 growth, higher = more signal, called active from +8 up or from −8 down.
The nature of experiment [13]: fission yeast growth modulation, primary screen, strain 972, OD600, 24 h, no modulator (AID 1090).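 Further: basal condition with compound alone and no growth modifier present; test concentration not given here.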 The conditions noted are these: S. pombe 972 growth, higher = more signal, called active from +8 up or from −8 down.
A short description of experiment [14]: S. cerevisiae growth modulation with rapamycin, primary screen, strain BY4716, OD600, 96 h (AID 1091). Further: test concentration not given here. The conditions noted are these: higher = more signal, called active from +8 up or from −8 down.
For experiment [15], the target named is Torsin-1A-interacting protein 2 (Homo sapiens) (UniProt Q8NFQ8). Description: LULL1 binders on small-molecule microarray, primary screen, cell lysate, human LULL1 lysate, 635/667 nm fluorescence (AID 1092).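 Further: probe is lysate of COS7 cells overexpressing human LULL1; score merges per-feature 667 nm fluorescence with signal-to-noise.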 The conditions noted are these: hLULL1 lysate binding, 635 nm fluorescence, higher = more signal.
Experiment [16] can be described thus: E. coli growth modulation, two-sided OD650, primary screen, E. coli filamentation project, strain DRC41, 24 h (AID 1093).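 Further: MC1000 strain lacking acrAB efflux and sulA so SOS filamentation is blocked; test concentration not given here.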 The conditions noted are these: OD650, 24 h, higher = more signal, called active from +8 up or from −8 down.
The nature of experiment [17]: small-molecule microarray binders of probe aLefty2, primary screen, biochemical, biotinylated probe, 635/667 nm fluorescence (AID 1094).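 Further: score merges spot fluorescence near 667 nm with spot signal-to-noise ratio.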 The conditions noted are these: higher = more signal.
Experiment [18] relates to Noggin (protein binding on small-molecule microarray). The experiment can be described thus: Noggin binders on small-molecule microarray, primary screen, biochemical, 635/667 nm fluorescence (AID 1095).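 Further: score merges 667 nm feature fluorescence with signal to noise over triplicate slides.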 The conditions noted are these: 635 nm fluorescence, higher = more signal.
The target of experiment [19] is Neurogenic locus notch homolog protein 3 (Homo sapiens) (UniProt Q9UM47). Description: NOTCH3 binders on small-molecule microarray, primary screen, biochemical, 635/667 nm fluorescence (AID 1096). The conditions noted are these: NOTCH3 binding, 635 nm fluorescence, higher = more signal.
The nature of experiment [20]: small-molecule microarray binders of probe aEGFR, primary screen, biochemical, biotinylated probe, 635/667 nm fluorescence (AID 1097).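 Further: probe is a biotinylated anti-EGFR antibody binding compounds printed on slides; score combines fluorescence near 667 nm and signal to noise of each spot.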 The conditions noted are these: higher = more signal.

Each structure is given as a SMILES string. Where “and” joins values, the source holds several entries; their conditions need not be identical. Identical values can stand only once. Calls of active or inactive are those of the source.

Chain of Neurogenic locus notch homolog protein 2 (Homo sapiens) (Q04721 whole entry, looked up, canonical isoform): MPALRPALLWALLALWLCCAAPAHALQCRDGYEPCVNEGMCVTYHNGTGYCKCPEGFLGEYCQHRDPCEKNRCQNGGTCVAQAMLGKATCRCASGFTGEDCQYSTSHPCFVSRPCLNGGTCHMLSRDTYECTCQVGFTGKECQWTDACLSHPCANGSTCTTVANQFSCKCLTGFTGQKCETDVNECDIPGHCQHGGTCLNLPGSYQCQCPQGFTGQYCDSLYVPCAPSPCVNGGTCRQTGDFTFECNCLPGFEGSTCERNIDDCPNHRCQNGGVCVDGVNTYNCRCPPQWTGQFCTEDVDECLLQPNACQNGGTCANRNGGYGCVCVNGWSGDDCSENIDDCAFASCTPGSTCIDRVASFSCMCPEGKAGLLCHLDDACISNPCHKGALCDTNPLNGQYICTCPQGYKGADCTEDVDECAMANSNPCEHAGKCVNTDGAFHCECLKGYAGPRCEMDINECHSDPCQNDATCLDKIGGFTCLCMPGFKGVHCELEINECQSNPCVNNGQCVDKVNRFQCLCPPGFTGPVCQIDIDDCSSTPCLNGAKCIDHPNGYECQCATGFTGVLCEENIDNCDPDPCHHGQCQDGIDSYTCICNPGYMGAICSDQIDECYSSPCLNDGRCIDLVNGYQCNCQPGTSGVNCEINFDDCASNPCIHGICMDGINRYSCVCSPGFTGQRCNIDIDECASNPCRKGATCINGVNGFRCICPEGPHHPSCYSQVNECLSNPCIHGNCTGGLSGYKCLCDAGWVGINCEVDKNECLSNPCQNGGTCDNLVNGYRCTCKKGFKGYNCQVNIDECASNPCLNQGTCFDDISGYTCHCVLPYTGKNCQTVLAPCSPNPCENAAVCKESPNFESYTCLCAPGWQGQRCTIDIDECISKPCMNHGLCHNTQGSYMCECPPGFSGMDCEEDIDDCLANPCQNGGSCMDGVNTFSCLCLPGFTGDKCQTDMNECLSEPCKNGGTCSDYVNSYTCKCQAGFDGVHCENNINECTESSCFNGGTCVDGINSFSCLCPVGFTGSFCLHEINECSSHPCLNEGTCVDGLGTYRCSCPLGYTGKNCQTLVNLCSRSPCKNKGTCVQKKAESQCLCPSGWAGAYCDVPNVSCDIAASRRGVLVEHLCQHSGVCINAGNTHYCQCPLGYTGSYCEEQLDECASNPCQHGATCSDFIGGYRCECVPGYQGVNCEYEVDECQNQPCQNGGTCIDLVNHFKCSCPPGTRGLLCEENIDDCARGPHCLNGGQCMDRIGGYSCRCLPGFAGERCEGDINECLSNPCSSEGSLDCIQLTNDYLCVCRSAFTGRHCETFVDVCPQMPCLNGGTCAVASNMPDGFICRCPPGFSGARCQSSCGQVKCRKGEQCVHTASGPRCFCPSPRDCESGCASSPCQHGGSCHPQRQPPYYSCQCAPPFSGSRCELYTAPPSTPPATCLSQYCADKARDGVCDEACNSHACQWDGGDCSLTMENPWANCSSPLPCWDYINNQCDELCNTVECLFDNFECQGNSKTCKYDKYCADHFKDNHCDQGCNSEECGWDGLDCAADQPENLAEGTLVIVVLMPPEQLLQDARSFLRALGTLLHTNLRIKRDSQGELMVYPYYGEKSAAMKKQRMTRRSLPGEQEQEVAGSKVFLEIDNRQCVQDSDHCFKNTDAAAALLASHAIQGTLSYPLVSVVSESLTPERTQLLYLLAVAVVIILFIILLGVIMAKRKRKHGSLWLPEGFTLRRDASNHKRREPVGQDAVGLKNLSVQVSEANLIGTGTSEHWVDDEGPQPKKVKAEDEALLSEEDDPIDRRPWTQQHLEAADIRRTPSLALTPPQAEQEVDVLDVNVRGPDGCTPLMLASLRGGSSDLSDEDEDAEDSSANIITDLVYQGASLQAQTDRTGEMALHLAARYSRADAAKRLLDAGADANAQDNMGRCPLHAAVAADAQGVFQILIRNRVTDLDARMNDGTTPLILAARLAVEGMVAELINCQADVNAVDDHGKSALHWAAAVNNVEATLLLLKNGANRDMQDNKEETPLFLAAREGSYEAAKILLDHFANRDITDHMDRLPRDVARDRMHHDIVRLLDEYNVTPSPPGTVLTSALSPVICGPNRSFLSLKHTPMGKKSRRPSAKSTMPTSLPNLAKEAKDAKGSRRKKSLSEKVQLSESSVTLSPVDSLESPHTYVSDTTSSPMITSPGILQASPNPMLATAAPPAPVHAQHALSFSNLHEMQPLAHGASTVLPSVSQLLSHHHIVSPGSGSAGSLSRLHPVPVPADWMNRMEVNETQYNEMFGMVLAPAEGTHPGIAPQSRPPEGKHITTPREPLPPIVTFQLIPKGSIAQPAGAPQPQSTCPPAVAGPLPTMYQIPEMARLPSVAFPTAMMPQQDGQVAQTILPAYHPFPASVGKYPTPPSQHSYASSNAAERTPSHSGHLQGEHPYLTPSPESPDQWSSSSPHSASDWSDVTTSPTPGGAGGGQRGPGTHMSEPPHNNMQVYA
Chain of Neurogenic locus notch homolog protein 3 (Homo sapiens) (Q9UM47 whole entry, looked up): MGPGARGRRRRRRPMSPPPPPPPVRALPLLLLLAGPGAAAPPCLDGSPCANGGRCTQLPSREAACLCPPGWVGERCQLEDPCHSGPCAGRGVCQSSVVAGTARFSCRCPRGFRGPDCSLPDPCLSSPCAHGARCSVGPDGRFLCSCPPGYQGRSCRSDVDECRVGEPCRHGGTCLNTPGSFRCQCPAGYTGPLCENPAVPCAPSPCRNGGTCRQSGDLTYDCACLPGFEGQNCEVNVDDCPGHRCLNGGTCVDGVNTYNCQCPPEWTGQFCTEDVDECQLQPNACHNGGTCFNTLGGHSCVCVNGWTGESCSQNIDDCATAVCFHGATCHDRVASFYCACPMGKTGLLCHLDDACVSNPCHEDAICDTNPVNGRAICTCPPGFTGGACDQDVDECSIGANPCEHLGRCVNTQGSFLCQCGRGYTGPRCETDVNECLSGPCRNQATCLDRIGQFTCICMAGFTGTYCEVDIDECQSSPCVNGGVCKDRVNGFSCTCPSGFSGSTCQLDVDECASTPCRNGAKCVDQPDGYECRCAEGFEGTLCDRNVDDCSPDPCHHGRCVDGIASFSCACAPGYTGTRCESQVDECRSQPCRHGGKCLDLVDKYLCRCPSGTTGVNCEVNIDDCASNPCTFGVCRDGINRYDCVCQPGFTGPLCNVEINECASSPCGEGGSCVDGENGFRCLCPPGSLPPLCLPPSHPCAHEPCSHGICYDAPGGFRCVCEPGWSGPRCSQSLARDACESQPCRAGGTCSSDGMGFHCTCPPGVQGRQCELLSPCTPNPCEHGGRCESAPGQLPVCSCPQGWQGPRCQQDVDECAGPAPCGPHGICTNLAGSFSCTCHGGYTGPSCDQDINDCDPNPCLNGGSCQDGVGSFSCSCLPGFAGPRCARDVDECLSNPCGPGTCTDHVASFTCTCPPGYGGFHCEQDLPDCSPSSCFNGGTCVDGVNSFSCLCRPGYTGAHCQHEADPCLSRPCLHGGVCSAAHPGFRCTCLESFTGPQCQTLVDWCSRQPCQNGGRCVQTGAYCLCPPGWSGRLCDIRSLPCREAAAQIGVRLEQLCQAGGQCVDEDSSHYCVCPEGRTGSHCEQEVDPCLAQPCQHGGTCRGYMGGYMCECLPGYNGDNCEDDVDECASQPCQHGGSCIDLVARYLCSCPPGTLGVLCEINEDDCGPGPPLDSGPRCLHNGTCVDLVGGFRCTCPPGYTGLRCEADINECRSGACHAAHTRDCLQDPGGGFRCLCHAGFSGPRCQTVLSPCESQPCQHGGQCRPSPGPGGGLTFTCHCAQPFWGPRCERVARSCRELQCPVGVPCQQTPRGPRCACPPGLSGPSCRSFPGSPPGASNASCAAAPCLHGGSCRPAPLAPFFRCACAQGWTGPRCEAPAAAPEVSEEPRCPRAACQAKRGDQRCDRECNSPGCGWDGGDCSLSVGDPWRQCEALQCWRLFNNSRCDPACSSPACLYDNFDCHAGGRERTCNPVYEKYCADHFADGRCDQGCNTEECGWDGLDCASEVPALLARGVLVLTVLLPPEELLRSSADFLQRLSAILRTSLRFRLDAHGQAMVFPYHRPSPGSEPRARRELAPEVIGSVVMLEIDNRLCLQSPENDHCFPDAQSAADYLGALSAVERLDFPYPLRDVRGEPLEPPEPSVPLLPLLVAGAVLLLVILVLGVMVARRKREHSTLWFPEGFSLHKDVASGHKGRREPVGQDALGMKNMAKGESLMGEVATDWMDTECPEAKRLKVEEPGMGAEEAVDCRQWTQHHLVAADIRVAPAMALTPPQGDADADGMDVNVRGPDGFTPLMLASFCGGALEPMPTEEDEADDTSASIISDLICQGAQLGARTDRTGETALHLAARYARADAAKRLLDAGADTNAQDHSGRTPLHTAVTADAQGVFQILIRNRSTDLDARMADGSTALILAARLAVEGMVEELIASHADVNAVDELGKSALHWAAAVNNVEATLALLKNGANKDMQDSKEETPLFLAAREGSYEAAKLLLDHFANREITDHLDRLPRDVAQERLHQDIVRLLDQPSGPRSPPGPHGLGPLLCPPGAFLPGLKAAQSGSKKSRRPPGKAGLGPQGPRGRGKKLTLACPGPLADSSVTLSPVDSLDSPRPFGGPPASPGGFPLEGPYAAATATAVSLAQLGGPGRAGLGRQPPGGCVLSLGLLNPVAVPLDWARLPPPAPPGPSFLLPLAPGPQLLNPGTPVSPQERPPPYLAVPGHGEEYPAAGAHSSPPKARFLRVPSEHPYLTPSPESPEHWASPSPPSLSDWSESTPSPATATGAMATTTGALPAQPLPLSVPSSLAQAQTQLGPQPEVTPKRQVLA

`C=CCN(C(=O)C1N(CCOCCO)C(=O)C2C(C(=O)O)C3C=CC21O3)c1ccc(OC)cc1` (stereo not given): the composite z-score in experiment [1] is 1.11 and 1.65; in experiment [2], -1.59 and -1.21; in experiment [3], -0.184 and -0.254; in [4], -0.719 and -1.97; in [5], -2.35 and -1.84; in [6] it was 0.555 and 2.07. The composite z-score was 0.328 and 0.86 in [7]; -0.654 and -0.932 in experiment [9]; -0.581 and -0.349 in experiment [10]; -0.968 and -2.33 in experiment [11]; -0.408 and 1.86 in [15]; -0.158 and 0.0873 in experiment [17]. Further, the composite z-score in [18] is -1.79 and -3.14; in experiment [19], -0.59 and -0.715; in experiment [20] it was -0.348 and -0.276. Also, the z-score in experiment [8] is -0.408 (inactive) and -0.715 (inactive); in experiment [12] it was -0.248 (inactive) and -0.0945 (inactive); in experiment [13], -0.188 (inactive) and -0.571 (inactive); in experiment [14], -0.348 (inactive) and -0.662 (inactive); in experiment [16] it was 0.612 (inactive) and 1.52 (inactive).

Consider `CC[C@@H]1C(Sc2ccccc2)C(C(=O)O)[C@H](c2ccc(C)cc2)N1S(=O)(=O)c1ccc(C)cc1` (stereo not given in full), for which the composite z-score is 0.249 and -0.499 in [1]; 0.364 and -0.0981 in experiment [2]; 0.0013 and 0.166 in experiment [3]; 0.579 and 0.288 in experiment [4]; 1.56 and 1.12 in experiment [5]; 1.82 and 1.91 in experiment [6]. Also, the composite z-score in [7] is 1.39 and 1.2; in [9], 0.254 and 1.05; in [10] it was -0.179 and -0.0994; in [11], 1.25 and 1.49; in experiment [15] it was 2.66 and 3.19; in experiment [17] it was 0.149 and -0.0615. The composite z-score in experiment [18] was -0.0727 and -0.216; in [19], 1.11 and 1.07; in experiment [20], -0.0025 and -0.114. Besides, the z-score in [8] was -3.66 (inactive) and -3.89 (inactive); in experiment [12], -0.768 (inactive) and -2.59 (inactive); in [13], 0.796 (inactive) and -0.975 (inactive); in experiment [14], -0.451 (inactive) and -0.576 (inactive); in experiment [16] it was -0.889 (inactive) and -0.743 (inactive).

For the molecule `CC(C)N1CC=CC23O[C@@H]4C=CCCOC(=O)C4[C@H]2C(=O)N(C(C)CO)[C@@H]3C1=O` (stereo not given in full), the composite z-score is 0.886 and 0.781 in experiment [1]; 0.543 and -0.0534 in [2]; -0.158 and -0.116 in experiment [3]; -1.39 and -0.751 in [4]; -0.0092 and -0.882 in experiment [5]; 2.21 and -0.35 in experiment [6]. The composite z-score in experiment [7] was 0.958 and 0.694; in experiment [9], -0.828 and -0.509; in experiment [10], -0.178 and 0.0176; in [11], 1.18 and -0.323; in experiment [15], 3.21 and -0.371; in experiment [17], -0.0911 and -0.043. The composite z-score in experiment [18] was -1.14 and -0.975; in experiment [19], -0.22 and -0.455; in experiment [20], -0.317 and -0.308. The z-score is -0.746 (inactive) and 0.0086 (inactive) in experiment [8]; -1.29 (inactive) and 0.11 (inactive) in experiment [12]; -1.18 (inactive) and -1.07 (inactive) in [13]; -1.28 (inactive) and 0.687 (inactive) in experiment [14]; 2.82 (inactive) and 2.22 (inactive) in experiment [16].

`COC(=O)[C@@]1(Cc2ccc(OC)cc2)[C@H]2c3cc(C(=O)N(C)C)n(Cc4ccc(O)c(OC)c4)c3C[C@H]2CN1C(=O)c1ccccc1`: the composite z-score in experiment [1] was 0.332 and 0.233; in [2], 0.703 and 0.13; in experiment [3] it was -0.169 and 0.176; in experiment [4], 0.123 and 1.17; in experiment [5] it was 1.64 and 1.68; in experiment [6] it was 2.15 and 1.85. The composite z-score in [7] is 1.32 and 1.22; in experiment [9], 0.808 and 1.15; in experiment [10], 0.329 and 0.483; in experiment [11], -0.406 and 0.571; in experiment [15] it was 3.65 and 3.34; in [17], 0.437 and 0.261. Besides, the composite z-score in experiment [18] is 0.219 and 0.19; in experiment [19], 0.807 and 1.07; in experiment [20], 0.0395 and 0.0354. For the same molecule, the z-score in experiment [8] is 2.53 (inactive) and -0.466 (inactive); in experiment [12] it was 0.403 (inactive) and -0.731 (inactive); in experiment [13] it was 1.08 (inactive) and 1.73 (inactive); in [14], 0.374 (inactive) and 2.03 (inactive); in [16] it was 0.151 (inactive) and 0.266 (inactive).

With `CCOC(=O)NN=C1C[C@@H](O)[C@@H](O)[C@@H]2[C@@H]3C(=O)N(Cc4ccc5c(c4)OCO5)C(=O)[C@@H]3CC[C@@H]12`, the composite z-score in experiment [1] was -0.441; in experiment [2], 0.16; in experiment [3], -0.121; in experiment [4], 0.505; in [5], 0.34; in experiment [6], 0.416. Besides, the composite z-score was 0.858 in experiment [7]; 0.16 in [9]; 0.007 in experiment [10]; 0.365 in experiment [11]; 2.14 in [15]; -0.148 in experiment [17]. Also, the composite z-score was 0.0857 in experiment [18], -0.209 in [19] and -0.148 in experiment [20]. Further, the z-score is -0.544 (inactive) in [8]; 0.282 (inactive) in experiment [12]; -0.117 (inactive) in experiment [13]; -0.135 (inactive) in experiment [14]; 0.234 (inactive) in experiment [16].

On to `C=CCN(C(=O)C1N(CCCCCCO)C(=O)C2C(C(=O)O)C3C=CC21O3)c1ccc(OC)cc1` (stereo not given), for which the composite z-score in experiment [1] is 0.859 and 1.23; in experiment [2] it was -0.585 and -0.754; in [3], -0.241 and -0.18; in experiment [4] it was -2.33 and -1.4; in [5] it was -2.07 and -1.8; in experiment [6], 1.12 and -1.47. Also, the composite z-score was 0.786 and -1.16 in experiment [7]; -0.718 and -0.496 in experiment [9]; -0.126 and 0.0623 in experiment [10]; -0.176 and -1.86 in experiment [11]; 3.53 and 3.04 in [15]; 0.259 and 0.337 in experiment [17]. Also, the composite z-score was -2.89 and -3.12 in experiment [18]; -0.602 and -1.35 in experiment [19]; -0.267 and -0.241 in experiment [20]. Also, the z-score in experiment [8] is 0.608 (inactive) and 0.789 (inactive); in experiment [12], -0.943 (inactive) and -0.7 (inactive); in [13], -2.12 (inactive) and -1.62 (inactive); in [14], -1.2 (inactive) and -0.708 (inactive); in experiment [16], 2.3 (inactive) and 1.01 (inactive).
